Source: PubChem BioAssay (NCATS)
Records with an inconclusive call do not appear. Activity calls are given as the source filed them. Unless noted, calls come from the whole dose curve; as a rule, active = well fitted curve in the direction sought with a large enough effect; inconclusive = small, poorly fitted or top-dose-only effect, or another doubt; inactive = no such curve, though single readings can be large; an effect the other way counts as inactive or inconclusive.

Key:
[1] = target: Lysosomal acid glucosylceramidase (Homo sapiens) (UniProt P04062); experiment: Glucocerebrosidase-p2 (AID 348; in the data active = potency below about 10 µM; note: potency is the fitted concentration of half-maximal effect); details: purified GBA, blue fluorogenic substrate, 40 min
Method in brief: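 Normal human glucocerebrosidase (0.2 nM) with blue fluorogenic substrate (80 uM final) in citrate/phosphate pH 5.9 with 10mM sodium taurocholate, 0.01% tween-20; 40 min RT, NaOH/glycine stop; fluorescence Ex 365/Em 440; AC50 from a titration from 0.6 nM upwards.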

[2] = AP1 Signaling Pathway (AID 357; active = well fitted curve in either direction with a large enough effect, not every such curve was filed as active;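 note: ME-180 reporter cells stimulated with EGF at its EC50 level; % is set by controls: 0 for no effect and ±100 for the full control effect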); details: ME-180 AP-1-bla reporter, EGF-induced, beta-lactamase ratio, 5 h; at 7.69 µM (top of the series) unless noted
Method in brief: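 Read-out was the 460nm/530nm emission ratio (excitation 405nm) after CCF4 loading for 2.5 hours at room temperature. Cells carried an AP-1-driven beta-lactamase reporter, were stimulated with EC50 EGF plus compound for 5 hours, and AC50 values came from titrations.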

[3] = target: Cytochrome P450 1A2 (Homo sapiens) (UniProt P05177); experiment: p450-cyp1a2 (AID 410; calls by dose curve; note: potency is the fitted concentration of half-maximal effect); details: recombinant CYP1A2, luciferin-ME demethylation, luminescence; series mostly up to 57 µM
Method in brief: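 Read-out is luminescence from luciferin produced by CYP1A2 demethylation of Luciferin-ME (100uM, at Km). Detection reagent stopped the 60 min NADPH-dependent reaction; signals were normalized to 57 uM furafylline.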

[4] = NFAT Signaling Pathway (AID 444; active = well fitted curve in either direction with a large enough effect, not every such curve was filed as active;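 note: carbachol stimulus at about its EC50 of 1 µM final; % is set by controls: 0 for no effect and ±100 for the full control effect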); details: Jurkat NFAT-bla M1, carbachol, beta-lactamase ratio, 5 h; at 7.69 µM (top of the series) unless noted
Method in brief: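 Read-out: CCF4 FRET ratio (460 nm/530 nm) after 1 h RT dye loading, used for %activity and AC50 from titration series. Cells: Jurkat NFAT-β-lactamase/M1 line, treated with compound plus 1 uM carbachol for 5 h, 37 °C.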

[5] = Stat Signaling Pathway (AID 446; active = well fitted curve in either direction with a large enough effect, not every such curve was filed as active;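 note: ME-180 cervical cancer cells given 40 pM IL-6 alongside compound; SIE-controlled beta-lactamase reporter measured as 460/530 nm FRET emission ratio; % is set by controls: 0 for no effect and ±100 for the full control effect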); details: ME-180 (cervical carcinoma) SIE beta-lactamase reporter, IL-6 stimulated, 5 h; at 7.69 µM (top of the series) unless noted
Method in brief: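 Compound effects on IL-6-induced STAT reporter activity were measured in ME-180 cells. After overnight culture, cells were co-treated with 40 pM IL-6 for 5 hrs before beta-lactamase substrate loading at room temperature.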

[6] = target: Glucocorticoid receptor (Homo sapiens) (UniProt P04150); experiment: GR-GFP Redistribution (AID 450;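 active = compounds whose dose series gives a full or clear partial fitted curve of increased nuclear translocation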; note: potency is the fitted concentration of half-maximal effect); details: U2OS GR-GFP nuclear translocation, laser cytometry, 2 h
[7] = target: Glucocorticoid receptor (Homo sapiens) (UniProt P04150); experiment: GR-EFC Redistribution (AID 451; calls by dose curve; note: potency is the fitted concentration of half-maximal effect); details: CHO-K1 GR-EFC translocation, beta-gal luminescence, 2 h
Method in brief: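 Translocation of GR-ED fusion to nuclear EA restores b-gal, read by luminescence after 1 h room-temperature detection. Engineered CHO-K1 biosensor cells, 1,000/well, exposed 2 h at 37 C to titrations up to 46 uM final.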

[8] = target: Mitogen-activated protein kinase 10 (Mus musculus) (UniProt Q61831); experiment: JNK3 AlphaScreen Assay (AID 530; active = well fitted curve in either direction with a large enough effect, not every such curve was filed as active;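 note: kinase came from lysate of stimulated human HepG2 cells; signal reports phosphorylation of biotinylated GST-cJun 1-79 at Ser73 with 10 µM ATP; % is set by controls: 0 for no effect and ±100 for the full control effect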); details: JNK3 lysate, c-Jun phosphorylation; series mostly up to 57.1 µM
Method in brief: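 Kinase buffer: 20 mM Tris-HCl pH 7.6, 10 mM MgCl2, 1 mM DTT, 0.1 mM Na3VO4, 0.01% Tween-20; ATP 10 uM. Substrate biotin-GST-cJun(1-79), enzyme from activated HepG2 lysates. Detection by Ser73 phospho-antibody AlphaScreen.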

[9] = target: 3',5'-cyclic-AMP phosphodiesterase 4B (Homo sapiens) (UniProt Q07343); experiment: qHTS Assay for Inhibitors of PDE-IV (AID 607; active = well fitted activation curve with a large enough effect in the main read-out, with a control signal flat, not every such curve was filed as active; note: % of control where 0% means no effect); details: HEK293 ACTOne CNG channel cells, membrane potential fluorescence; series mostly up to 22.9 µM
Method in brief: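 ACTOne HEK293 cells carry a modified cAMP-gated CNG channel and express endogenous PDE4; plated 1000 cells/well, compounds up to 22.9 uM final. Membrane-potential dye fluorescence (ex 535/em 590) was read; parental cells received 10 uM forskolin + 100 uM RO 20-1724.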

[10] = target: Cytochrome P450 3A4 (Homo sapiens) (UniProt P08684); experiment: qHTS Assay for Activators of Cytochrome P450 3A4 (AID 885); details: recombinant CYP3A4, Luciferin-PPXE luminescence, 60 min; series mostly up to 57.1 µM; note: nearly all actives have a fitted effect of over 65% in size
Method in brief: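 CYP3A4 activity: Luciferin-PPXE O-dealkylation, 25uM substrate, 200mM KPO4, RT throughout. Read-out is luciferase luminescence; higher values reflect activation.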

[11] = target: Cytochrome P450 2C19 (Homo sapiens) (UniProt P33261); experiment: qHTS Assay for Inhibitors and Substrates of Cytochrome P450 2C19 (AID 899); details: recombinant CYP2C19, luciferin-H EGE luminescence; series mostly up to 57.1 µM; note: potency is the fitted concentration of half-maximal effect; nearly all actives have a fitted effect of over 60% in size
Method in brief: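 5nM enzyme + 10uM Luciferin-H EGE (=KM), 50mM KPO4; cpd pin-transferred, 10 min 37C; NADPH regen, 60 min 37C; stopped w/ luciferin detection reagent, 20 min; luminescence. Normalized to 57uM ketoconazole (AC100).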

[12] = Confirmation and Secondary Assay for Modulators of Hemoglobin Beta Chain Splicing at IVS2 654 locus (AID 910); details: HeLa EGFP-654 splicing reporter, GFP fluorescence, 48 h; series mostly up to 38.3 µM;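 note: HeLa cells stably carrying EGFP split by mutant beta-globin IVS2-654 intron; per-well total GFP intensity by laser scanning cytometry after 2-day treatment; % of control where 0% means no effect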
Method in brief: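 Readout: per-well total peak green fluorescence (488 nm ex, 500–520 nm em) from objects 5–250 µm, reflecting correct splicing of an EGFP-654 reporter. Compounds were applied for 2 days at 37 °C to overnight-plated HeLa EGFP-654 cells; controls were DMSO and 500 nM IVS2-654 PNA.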

[13] = Confirmation and Secondary Assay for Modulators of Hemoglobin Beta Chain Splicing at IVS2 705 locus (AID 930); details: HeLa EGFP-705 splicing reporter, GFP fluorescence, 48 h; series mostly up to 38.3 µM;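 note: HeLa cells stably expressing the EGFP-705 splicing reporter; GFP fluorescence per well restored by corrected splicing of the IVS2-705 intron in EGFP; % of control where 0% means no effect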
Method in brief: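 Stable HeLa line with EGFP disrupted by mutant beta-globin intron 2 (705). Overnight attachment, then 2 days of compound at 37C, 5% CO2. Signal: peak GFP intensity summed over objects 5-250 µm.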

[14] = qHTS Assay for Lipid Storage Modulators (AID 1519; calls by dose curve); details: Drosophila S3 cells, BODIPY lipid droplet/cell ratio, laser cytometry, cells loaded with oleic acid; for activity change, negative = inhibition: at 57.5 µM (top of the series)
Method in brief: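 Cells seeded at 5,000 per well were treated with compounds over a concentration series and loaded with oleic acid (400 uM, as added). Lipid droplet fluorescence (488 nm excitation, 500-530 nm channel) was read by laser-scanning cytometry and normalized to 20 uM Triacsin C.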

[15] = target: Ubiquitin carboxyl-terminal hydrolase 1 (Homo sapiens) (UniProt O94782); experiment: Inhibitors of USP1/UAF1: Pilot qHTS (AID 504865); details: purified USP1/UAF1, Ub-rhodamine cleavage fluorescence; series mostly up to 54.9 µM;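 note: rhodamine fluorescence freed from ubiquitin-rhodamine substrate followed over time; top concentration of the series differs between compounds; % is set by controls: 0 for no effect and ±100 for the full control effect; nearly all actives have a fitted effect of over 35% in size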
Method in brief: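 Enzyme-free wells gave the negative control, while test wells held 1nM USP1/UAF1 preincubated with compound for 15 min at room temperature. Ub-Rho at 150nM final started the reaction, and fluorescence at 480/540 nm was recorded kinetically.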

[16] = Primary qHTS for small molecule stabilizers of the endoplasmic reticulum resident proteome: Secreted ER Calcium Modulated Protein (SERCaMP) assay (AID 1508630); details: SH-SY5Y GLuc-SERCaMP (Gaussia luciferase released on ER calcium loss) secretion, thapsigargin, luminescence; series mostly up to 38.4 µM; note: % is set by controls: 0 for no effect and ±100 for the full control effect
Method in brief: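 The SH-SY5Y reporter protocol was run at 3 concentrations up to 38.3 uM (primary) or 11 concentrations (follow-up): 16 h compound, 100 nM thapsigargin for 4 h, then extracellular luciferase luminescence.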

[17] = target: Cytochrome P450 3A4 (Homo sapiens) (UniProt P08684); experiment: qHTS Assay for Inhibitors and Substrates of Cytochrome P450 3A4 (AID 884); details: recombinant CYP3A4, Luciferin-PPXE luminescence; series mostly up to 57.1 µM; note: potency is the fitted concentration of half-maximal effect; nearly all actives have a fitted effect of over 50% in size
Method in brief: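 Luminescent readout of luciferin produced by CYP3A4 (20 nM) dealkylation of Luciferin-PPXE, 25 uM (its KM). NADPH-driven reaction ran 60 min at RT after 10 min compound preincubation; data scaled to 57 uM ketoconazole as 100% inhibition.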

[18] = target: Cytochrome P450 2C9 (Homo sapiens) (UniProt P11712); experiment: qHTS Assay for Inhibitors and Substrates of Cytochrome P450 2C9 (AID 883); details: recombinant CYP2C9, luciferin-H luminescence, 60 min; series mostly up to 57.1 µM; note: potency is the fitted concentration of half-maximal effect; nearly all actives have a fitted effect of over 60% in size
Method in brief: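 Inhibition of CYP2C9 is scored as loss of luminescence, with 57uM sulphaphenazole defining 100% inhibition. Substrate Luciferin-H is used at 100uM, equal to its KM; enzyme at 10nM in 25mM KPO4, 60 min at 37C with NADPH regeneration.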

[19] = measured here: cell count channel max response
[20] = measured here: lipid channel max response

Glucocorticoid receptor (Homo sapiens), sequence (P04150 whole entry, looked up, the tested form may be a part): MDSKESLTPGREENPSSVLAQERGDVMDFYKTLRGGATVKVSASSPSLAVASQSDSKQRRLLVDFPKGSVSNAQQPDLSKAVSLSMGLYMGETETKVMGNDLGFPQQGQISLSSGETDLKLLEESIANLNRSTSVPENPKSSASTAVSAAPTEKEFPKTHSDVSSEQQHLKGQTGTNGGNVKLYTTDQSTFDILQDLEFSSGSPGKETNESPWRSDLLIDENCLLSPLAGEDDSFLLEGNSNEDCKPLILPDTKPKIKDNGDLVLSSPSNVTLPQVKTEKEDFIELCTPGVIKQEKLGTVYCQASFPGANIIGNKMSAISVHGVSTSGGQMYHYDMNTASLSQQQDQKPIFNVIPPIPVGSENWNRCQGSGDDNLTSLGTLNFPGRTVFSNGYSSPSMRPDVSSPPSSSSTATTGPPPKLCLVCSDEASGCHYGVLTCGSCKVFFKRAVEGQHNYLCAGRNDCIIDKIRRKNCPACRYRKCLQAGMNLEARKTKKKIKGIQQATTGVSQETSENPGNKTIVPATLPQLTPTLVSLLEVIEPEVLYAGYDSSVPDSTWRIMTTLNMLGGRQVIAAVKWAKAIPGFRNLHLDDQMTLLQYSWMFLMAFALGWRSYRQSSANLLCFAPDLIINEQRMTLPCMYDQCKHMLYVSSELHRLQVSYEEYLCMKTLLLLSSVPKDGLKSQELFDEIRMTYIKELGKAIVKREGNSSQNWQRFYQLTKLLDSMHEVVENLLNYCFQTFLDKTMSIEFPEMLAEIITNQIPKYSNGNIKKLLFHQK
Cytochrome P450 3A4 (Homo sapiens), sequence (P08684 whole entry, looked up): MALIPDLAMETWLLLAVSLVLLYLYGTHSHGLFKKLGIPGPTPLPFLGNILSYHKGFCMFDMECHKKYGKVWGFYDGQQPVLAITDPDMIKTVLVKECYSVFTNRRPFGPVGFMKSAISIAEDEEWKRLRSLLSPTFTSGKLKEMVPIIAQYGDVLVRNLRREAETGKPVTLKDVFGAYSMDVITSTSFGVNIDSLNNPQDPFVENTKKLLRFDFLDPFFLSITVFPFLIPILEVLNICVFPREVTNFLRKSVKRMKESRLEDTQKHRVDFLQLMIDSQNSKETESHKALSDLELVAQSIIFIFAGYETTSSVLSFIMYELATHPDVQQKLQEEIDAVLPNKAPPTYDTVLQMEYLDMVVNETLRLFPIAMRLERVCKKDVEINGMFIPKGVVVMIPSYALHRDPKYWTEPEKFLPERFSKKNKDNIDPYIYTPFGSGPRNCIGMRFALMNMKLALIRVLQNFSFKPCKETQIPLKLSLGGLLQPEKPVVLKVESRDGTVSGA
Ubiquitin carboxyl-terminal hydrolase 1 (Homo sapiens), sequence (O94782 whole entry, looked up): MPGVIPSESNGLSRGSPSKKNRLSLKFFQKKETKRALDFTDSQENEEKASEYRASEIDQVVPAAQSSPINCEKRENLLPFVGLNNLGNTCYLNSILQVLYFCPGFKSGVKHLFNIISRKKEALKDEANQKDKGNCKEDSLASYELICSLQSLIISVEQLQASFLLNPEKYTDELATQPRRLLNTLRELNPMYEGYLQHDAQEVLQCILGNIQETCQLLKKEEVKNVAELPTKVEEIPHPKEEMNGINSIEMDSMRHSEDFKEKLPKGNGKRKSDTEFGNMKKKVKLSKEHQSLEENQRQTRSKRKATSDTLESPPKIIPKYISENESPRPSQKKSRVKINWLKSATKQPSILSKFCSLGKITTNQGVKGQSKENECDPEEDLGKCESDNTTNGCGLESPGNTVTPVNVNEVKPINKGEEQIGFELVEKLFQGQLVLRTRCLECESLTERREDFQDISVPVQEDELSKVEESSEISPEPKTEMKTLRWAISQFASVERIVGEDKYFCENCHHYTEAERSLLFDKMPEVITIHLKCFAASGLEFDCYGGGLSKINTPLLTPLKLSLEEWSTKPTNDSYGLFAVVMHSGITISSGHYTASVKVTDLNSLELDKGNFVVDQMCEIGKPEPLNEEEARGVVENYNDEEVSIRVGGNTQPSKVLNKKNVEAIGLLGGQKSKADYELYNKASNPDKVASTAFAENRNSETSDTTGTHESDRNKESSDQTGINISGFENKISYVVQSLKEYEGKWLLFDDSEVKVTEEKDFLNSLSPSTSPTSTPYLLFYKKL
3',5'-cyclic-AMP phosphodiesterase 4B (Homo sapiens), sequence (Q07343 whole entry, looked up): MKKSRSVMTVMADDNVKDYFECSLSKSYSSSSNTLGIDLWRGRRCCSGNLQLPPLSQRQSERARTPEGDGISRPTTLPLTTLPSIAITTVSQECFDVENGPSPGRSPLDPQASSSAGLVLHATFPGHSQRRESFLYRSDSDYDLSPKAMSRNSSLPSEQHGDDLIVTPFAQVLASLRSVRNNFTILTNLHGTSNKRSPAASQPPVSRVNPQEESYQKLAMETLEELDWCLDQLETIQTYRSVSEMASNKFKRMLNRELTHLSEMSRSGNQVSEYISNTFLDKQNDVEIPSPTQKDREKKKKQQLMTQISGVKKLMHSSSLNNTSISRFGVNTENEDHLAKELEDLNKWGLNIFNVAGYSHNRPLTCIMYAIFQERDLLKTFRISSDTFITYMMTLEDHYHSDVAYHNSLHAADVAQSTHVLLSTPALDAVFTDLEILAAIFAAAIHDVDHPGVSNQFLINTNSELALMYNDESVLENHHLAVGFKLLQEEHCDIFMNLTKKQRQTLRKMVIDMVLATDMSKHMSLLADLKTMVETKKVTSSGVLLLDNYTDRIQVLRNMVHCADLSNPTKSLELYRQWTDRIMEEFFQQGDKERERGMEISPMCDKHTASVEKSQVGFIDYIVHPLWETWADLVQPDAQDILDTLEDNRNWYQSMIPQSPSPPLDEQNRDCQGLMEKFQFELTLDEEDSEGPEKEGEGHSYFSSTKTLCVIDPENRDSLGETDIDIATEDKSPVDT
Cytochrome P450 1A2 (Homo sapiens), sequence (P05177 whole entry, looked up): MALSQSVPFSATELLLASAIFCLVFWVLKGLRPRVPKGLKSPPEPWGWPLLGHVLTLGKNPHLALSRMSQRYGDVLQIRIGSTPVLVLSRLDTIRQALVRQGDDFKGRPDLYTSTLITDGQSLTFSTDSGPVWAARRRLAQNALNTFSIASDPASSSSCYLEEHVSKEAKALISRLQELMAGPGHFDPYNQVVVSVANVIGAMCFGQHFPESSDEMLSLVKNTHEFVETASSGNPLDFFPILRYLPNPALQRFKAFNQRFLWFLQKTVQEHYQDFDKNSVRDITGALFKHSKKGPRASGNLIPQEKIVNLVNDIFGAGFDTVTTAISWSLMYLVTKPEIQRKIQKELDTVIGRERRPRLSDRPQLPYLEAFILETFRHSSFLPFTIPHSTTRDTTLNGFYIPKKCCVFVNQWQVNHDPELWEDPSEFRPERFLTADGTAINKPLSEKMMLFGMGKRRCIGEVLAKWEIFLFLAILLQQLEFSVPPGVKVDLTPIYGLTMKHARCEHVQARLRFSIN
Lysosomal acid glucosylceramidase (Homo sapiens), sequence (P04062 whole entry, looked up): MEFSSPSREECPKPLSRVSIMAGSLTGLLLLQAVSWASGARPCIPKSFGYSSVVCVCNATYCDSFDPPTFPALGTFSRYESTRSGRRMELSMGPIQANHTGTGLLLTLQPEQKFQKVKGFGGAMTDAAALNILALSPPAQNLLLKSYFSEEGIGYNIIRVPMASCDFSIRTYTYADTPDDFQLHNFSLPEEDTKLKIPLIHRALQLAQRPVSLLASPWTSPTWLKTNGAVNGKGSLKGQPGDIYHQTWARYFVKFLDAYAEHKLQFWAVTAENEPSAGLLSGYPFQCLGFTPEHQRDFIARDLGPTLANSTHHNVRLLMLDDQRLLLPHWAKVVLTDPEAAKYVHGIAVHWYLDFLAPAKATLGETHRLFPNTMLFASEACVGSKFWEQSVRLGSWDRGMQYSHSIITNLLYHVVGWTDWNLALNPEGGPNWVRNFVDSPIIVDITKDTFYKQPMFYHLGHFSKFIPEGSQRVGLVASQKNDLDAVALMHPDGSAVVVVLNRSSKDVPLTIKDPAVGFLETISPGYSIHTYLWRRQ
Cytochrome P450 2C19 (Homo sapiens), sequence (P33261 whole entry, looked up): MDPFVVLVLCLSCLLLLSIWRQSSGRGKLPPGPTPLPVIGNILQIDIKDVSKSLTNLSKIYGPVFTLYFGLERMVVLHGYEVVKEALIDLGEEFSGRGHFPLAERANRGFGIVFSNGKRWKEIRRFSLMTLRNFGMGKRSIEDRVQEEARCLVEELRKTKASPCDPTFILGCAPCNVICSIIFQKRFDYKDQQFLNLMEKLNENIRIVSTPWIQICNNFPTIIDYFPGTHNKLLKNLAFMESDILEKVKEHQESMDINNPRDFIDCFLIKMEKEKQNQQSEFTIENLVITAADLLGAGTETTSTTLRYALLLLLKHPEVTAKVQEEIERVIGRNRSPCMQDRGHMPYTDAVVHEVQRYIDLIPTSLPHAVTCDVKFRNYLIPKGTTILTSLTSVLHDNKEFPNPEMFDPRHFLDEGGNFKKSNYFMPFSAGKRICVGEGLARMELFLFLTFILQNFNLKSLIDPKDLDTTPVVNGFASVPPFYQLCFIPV
Cytochrome P450 2C9 (Homo sapiens), sequence (P11712 whole entry, looked up): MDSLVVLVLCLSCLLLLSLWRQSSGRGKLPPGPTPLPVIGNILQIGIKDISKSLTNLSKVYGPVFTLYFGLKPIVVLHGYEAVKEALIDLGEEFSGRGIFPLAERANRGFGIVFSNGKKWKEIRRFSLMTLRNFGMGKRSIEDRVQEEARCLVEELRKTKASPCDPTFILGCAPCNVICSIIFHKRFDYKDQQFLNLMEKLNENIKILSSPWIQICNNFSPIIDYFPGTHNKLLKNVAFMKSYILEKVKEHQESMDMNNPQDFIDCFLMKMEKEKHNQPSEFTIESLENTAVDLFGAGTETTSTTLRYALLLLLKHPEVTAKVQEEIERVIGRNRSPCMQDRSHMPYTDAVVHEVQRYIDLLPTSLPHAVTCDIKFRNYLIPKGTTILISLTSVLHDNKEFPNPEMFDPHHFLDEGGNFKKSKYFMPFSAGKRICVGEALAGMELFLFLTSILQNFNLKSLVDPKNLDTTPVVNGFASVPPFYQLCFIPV

CN(Cc1ccco1)c1ncnc2ccc(-c3cccc(C#N)c3)cc12
2.39%: max response [14, 20]
active: Potency [3] 0.501 µM | Potency [11] 6.31 µM
inactive: Potency [1] > 11.4 µM | activity change, negative = inhibition [2] 6.41% | activity change, negative = inhibition [4] 19.8% | activity, negative = inhibition [5] -5.78% | Potency [6] > 46 µM | Potency [7] > 46 µM | outcome [8] | Potency [9] | Potency [10] | outcome [12] | outcome [13] | activity change, negative = inhibition [14] 6.34% | Potency [15] | Potency [16]
-3.6%: max response [14, 19]

COc1ccccc1-c1cc(NCc2cccnc2)ncn1
inactive: Potency [1] > 11.4 µM | activity change, negative = inhibition [2] -6.59% | activity change, negative = inhibition [4] -4.97% | activity, negative = inhibition [5] 0.807% | Potency [6] > 46 µM | Potency [7] > 46 µM | outcome [8] | Potency [10] | outcome [12] | outcome [13] | activity change, negative = inhibition [14] 4.96% | Potency [15] | Potency [16]
9.53%: max response [14, 19]
active: Potency [3] 0.316 µM | Potency [17] 5.01 µM
19.3%: max response [14, 20]

CC(=O)NCCNc1nc(-c2ccccc2C(F)(F)F)nc2ccccc12
23%: max response [14, 20]
inactive: Potency [1] > 11.4 µM | activity change, negative = inhibition [2] 3.94% | activity change, negative = inhibition [4] 4.42% | activity, negative = inhibition [5] -7.86% | Potency [6] > 46 µM | Potency [7] > 46 µM | outcome [8] | Potency [9] | Potency [10] | outcome [12] | outcome [13] | activity change, negative = inhibition [14] 9.13% | Potency [15] | Potency [16]
active: Potency [3] 15.8 µM
11.9%: max response [14, 19]

c1csc(CNc2ncncc2-c2ccc3c(c2)OCO3)c1
8.95%: max response [14, 20]
inactive: Potency [1] > 11.4 µM | activity change, negative = inhibition [2] -9.82% | activity change, negative = inhibition [4] -6.2% | activity, negative = inhibition [5] 6.16% | Potency [6] > 46 µM | Potency [7] > 46 µM | outcome [8] | outcome [12] | outcome [13] | activity change, negative = inhibition [14] 6.61% | Potency [15] | Potency [16]
active: Potency [3] 0.2 µM | Potency [18] 0.316 µM | Potency [11] 0.794 µM
0.346%: max response [14, 19]

Cc1cnc(CNc2ncncc2-c2ccccc2C#N)cn1
14%: max response [14, 19]
24.3%: max response [14, 20]
active: Potency [3] 0.251 µM
inactive: Potency [1] > 11.4 µM | activity change, negative = inhibition [2] 8.99% | activity change, negative = inhibition [4] -5.21% | activity, negative = inhibition [5] -4.72% | Potency [6] > 46 µM | Potency [7] > 46 µM | outcome [8] | Potency [9] | Potency [10] | outcome [12] | outcome [13] | activity change, negative = inhibition [14] 8.38% | Potency [15] | Potency [16]
